Assay results: PubChem BioAssay AID1159580 (chemical genetic matrix, 2015)
Screen size: about 5,500 compounds; about 2,000 (36%) were called active. Roughly 18% stayed inconclusive and do not appear here. Rule as the data show it: active = normalized growth mostly below about 0.91 (no sharp cut-off); inconclusive = no clear call, values can overlap the other calls; inactive = mostly above about 0.92. Some of the results follow.

Test: chemical genetic growth profiling, strain panel (AID 1159580);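 also: tested at 20 µM; growth read once vehicle control cultures reached saturation at 30 °C; 1 = growth at the plate median or of vehicle wells; lower values mean less growth of the strain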
Conditions: S. cerevisiae deletion strains, growth OD
[1] = locus YAL021C, strain ccr4, stronger effect = lower value
[2] = locus YAL026C, strain drs2, stronger effect = lower value
[3] = locus YAL030W, strain snc1, stronger effect = lower value
[4] = locus YBL061C, strain skt5, stronger effect = lower value
[5] = locus YBR009C, strain hhf1, stronger effect = lower value
[6] = locus YBR023C, strain chs3, stronger effect = lower value
[7] = locus YBR171W, strain sec66, stronger effect = lower value
[8] = locus YBR231C, strain swc5, stronger effect = lower value
[9] = locus YBR279W, strain paf1, stronger effect = lower value
[10] = locus YCL011C, strain gbp2, stronger effect = lower value
[11] = locus YCL016C, strain dcc1, stronger effect = lower value
[12] = locus YCL061C, strain MRC1, stronger effect = lower value
[13] = locus YCL069W, strain vba3, stronger effect = lower value
[14] = locus YCR088W, strain abp1, stronger effect = lower value
[15] = locus YDL005C, strain med2, stronger effect = lower value
[16] = locus YDL040C, strain nat1, stronger effect = lower value
[17] = locus YDR001C, strain nth1, stronger effect = lower value
[18] = locus YDR069C, strain doa4, stronger effect = lower value
[19] = locus YDR137W, strain rgp1, stronger effect = lower value
[20] = locus YDR159W, strain sac3, stronger effect = lower value
[21] = locus YDR297W, strain sur2, stronger effect = lower value
[22] = locus YDR334W, strain swr1, stronger effect = lower value
[23] = locus YDR335W, strain msn5, stronger effect = lower value
[24] = locus YDR392W, strain spt3, stronger effect = lower value
[25] = locus YEL003W, strain gim4, stronger effect = lower value
[26] = locus YEL037C, strain rad23, stronger effect = lower value
[27] = locus YEL061C, strain CIN8 (second series), stronger effect = lower value
[28] = locus YER015W, strain faa2, stronger effect = lower value
[29] = locus YER016W, strain bim1, stronger effect = lower value
[30] = locus YER111C, strain swi4, stronger effect = lower value
[31] = locus YER155C, strain BEM2 (second series), stronger effect = lower value
[32] = locus YFR010W, strain ubp6, stronger effect = lower value
[33] = locus YGL167C, strain pmr1, stronger effect = lower value
[34] = locus YGL173C, strain kem1, stronger effect = lower value
[35] = locus YGL227W, strain vid30, stronger effect = lower value
[36] = locus YGL240W, strain doc1, stronger effect = lower value
[37] = locus YGL253W, strain hxk2, stronger effect = lower value
[38] = locus YHR013C, strain ard1, stronger effect = lower value
[39] = locus YHR027C, strain rpn1, stronger effect = lower value
[40] = locus YHR030C, strain SLT2, stronger effect = lower value
[41] = locus YHR079C, strain IRE1, stronger effect = lower value
[42] = locus YHR142W, strain chs7, stronger effect = lower value
[43] = locus YJL092W, strain hpr5, stronger effect = lower value
[44] = locus YJL095W, strain BCK1 (second series), stronger effect = lower value
[45] = locus YJL095W, strain BCK1, stronger effect = lower value
[46] = locus YJL115W, strain asf1, stronger effect = lower value
[47] = locus YJL129C, strain trk1, stronger effect = lower value
[48] = locus YJL154C, strain vps35, stronger effect = lower value
[49] = locus YJL164C, strain tpk1, stronger effect = lower value
[50] = locus YJL166W, strain qcr8, stronger effect = lower value
[51] = locus YJL187C, strain SWE1, stronger effect = lower value
[52] = locus YJR066W, strain TOR1, stronger effect = lower value
[53] = locus YKL160W, strain elf1, stronger effect = lower value
[54] = locus YKR026C, strain gcn3, stronger effect = lower value
[55] = locus YKR091W, strain srl3, stronger effect = lower value
[56] = locus YLL001W, strain dnm1, stronger effect = lower value
[57] = locus YLL026W, stronger effect = lower value
[58] = locus YLL041C, strain sdh2, stronger effect = lower value
[59] = locus YLR027C, strain aat2, stronger effect = lower value
[60] = locus YLR113W, strain HOG1, stronger effect = lower value
[61] = locus YLR221C, strain rsa3, stronger effect = lower value
[62] = locus YLR258W, strain gsy2, stronger effect = lower value
[63] = locus YLR262C, strain YPT6 (second series), stronger effect = lower value
[64] = locus YLR320W, strain mms22, stronger effect = lower value
[65] = locus YLR342W, strain FKS1, stronger effect = lower value
[66] = locus YLR357W, strain rsc2, stronger effect = lower value
[67] = locus YLR370C, strain arc18, stronger effect = lower value
[68] = locus YLR384C, strain iki3, stronger effect = lower value
[69] = locus YML120C, strain ndi1, stronger effect = lower value
[70] = locus YMR058W, strain fet3, stronger effect = lower value
[71] = locus YMR125W, strain sto1, stronger effect = lower value
[72] = locus YMR129W, stronger effect = lower value
[73] = locus YMR205C, strain PFK2, stronger effect = lower value
[74] = locus YMR231W, strain pep5, stronger effect = lower value
[75] = locus YNL071W, strain lat1, stronger effect = lower value
[76] = locus YNL183C, strain NPR1, stronger effect = lower value
[77] = locus YNL209W, strain ssb2, stronger effect = lower value
[78] = locus YNL248C, strain rpa49, stronger effect = lower value
[79] = locus YNL322C, strain KRE1 (second series), stronger effect = lower value
[80] = locus YNR049C, strain mso1, stronger effect = lower value
[81] = locus YOR001W, strain rrp6, stronger effect = lower value
[82] = locus YOR070C, strain gyp1, stronger effect = lower value
[83] = locus YOR080W, strain dia2, stronger effect = lower value
[84] = locus YOR083W, strain WHI5, stronger effect = lower value
[85] = locus YOR106W, strain vam3, stronger effect = lower value
[86] = locus YOR231W, strain MKK1, stronger effect = lower value
[87] = locus YOR265W, strain rbl2, stronger effect = lower value
[88] = locus YOR270C, strain vph1, stronger effect = lower value
[89] = locus YOR290C, strain snf2, stronger effect = lower value
[90] = locus YPL051W, strain arl3, stronger effect = lower value
[91] = locus YPL078C, strain atp4, stronger effect = lower value
[92] = locus YPL106C, strain sse1, stronger effect = lower value
[93] = locus YPL240C, strain hsp82, stronger effect = lower value
[94] = locus YPL256C, strain CLN2, stronger effect = lower value

Measured: normalized growth

COc1ccc(-c2oc3cc(OC)c(OC)c(OC)c3c(=O)c2OC)cc1
active: [2] 0.881 | [4] 0.911 | [5] 0.899 | [19] 0.797 | [24] 0.421 | [31] 0.84 | [37] 0.89 | [42] 0.718 | [61] 0.907 | [63] 0.795 | [64] 0.815 | [75] 0.734
inactive: [1] 0.993 | [3] 0.979 | [6] 0.919 | [7] 0.978 | [8] 0.93 | [9] 0.982 | [10] 0.955 | [11] 0.948 | [12] 0.964 | [13] 0.993 | [14] 0.991 | [15] 0.982 | [16] 0.984 | [17] 0.982 | [18] 0.987 | [20] 0.982 | locus YDR195W, strain ref2 1.04 | [21] 0.976 | [22] 0.98 | [23] 0.985 | [25] 0.977 | [26] 0.982 | [27] 0.98 | [28] 0.981 | [29] 0.988 | [30] 0.983 | [32] 0.981 | [33] 0.976 | [34] 0.97 | [35] 0.987 | [36] 0.959 | [38] 0.87 | [39] 0.983 | [40] 1.02 | [41] 1.02 | [43] 0.984 | [44] 0.972 | [45] 0.959 | [46] 0.997 | [47] 0.907 | [48] 0.994 | [49] 0.928 | [50] 0.934 | [51] 0.98 | [52] 0.967 | [53] 0.945 | [54] 0.978 | [55] 0.99 | [56] 0.953 | [57] 0.983 | [58] 0.985 | [59] 0.96 | [60] 0.887 | [62] 0.967 | [65] 0.989 | [66] 0.896 | [67] 0.969 | [68] 0.974 | [69] 0.966 | [70] 0.959 | [71] 0.96 | [72] 0.992 | [73] 0.926 | [74] 1 | [76] 0.928 | [77] 0.989 | [78] 0.984 | [79] 0.98 | [80] 0.991 | [81] 0.978 | [82] 0.978 | [83] 0.991 | [84] 0.915 | [85] 0.942 | [86] 1.02 | [87] 0.968 | [88] 0.785 | [89] 0.88 | [90] 0.927 | [91] 0.93 | [92] 0.944 | [93] 0.969 | [94] 1.04

COc1ccc(-c2oc3cc(OC)c(OC)c(OC)c3c(=O)c2OC)cc1OC
inactive: [1] 0.98 | [2] 0.957 | [3] 0.979 | [4] 0.998 | [5] 0.966 | [6] 0.986 | [7] 0.972 | [8] 0.968 | [9] 0.983 | [10] 0.972 | [11] 1 | [12] 0.993 | [13] 0.977 | [14] 0.976 | [15] 0.981 | [16] 0.982 | [17] 0.978 | [18] 0.972 | [19] 0.966 | [20] 0.966 | locus YDR195W, strain ref2 0.982 | [21] 0.984 | [22] 0.97 | [23] 0.982 | [24] 0.767 | [25] 0.973 | [26] 0.956 | [27] 0.971 | [28] 0.99 | [29] 0.986 | [30] 0.976 | [31] 0.932 | [32] 0.96 | [33] 0.983 | [34] 0.996 | [35] 0.976 | [36] 0.973 | [37] 0.92 | [38] 0.956 | [39] 1 | [40] 1.03 | [41] 1.01 | [42] 0.933 | [43] 0.966 | [44] 0.987 | [45] 0.972 | [46] 0.986 | [47] 0.979 | [48] 0.974 | [49] 0.974 | [50] 0.978 | [51] 0.981 | [52] 1 | [53] 0.998 | [54] 0.976 | [55] 0.985 | [56] 1 | [57] 0.989 | [58] 0.977 | [59] 0.986 | [60] 0.902 | [61] 1.01 | [62] 0.994 | [63] 0.95 | [64] 0.99 | [65] 0.959 | [66] 0.96 | [67] 0.986 | [68] 0.996 | [69] 0.97 | [70] 0.971 | [71] 0.964 | [72] 0.976 | [73] 0.997 | [74] 0.992 | [75] 0.969 | [76] 0.956 | [77] 0.993 | [78] 0.967 | [79] 0.989 | [80] 0.982 | [81] 0.938 | [82] 0.983 | [83] 0.987 | [84] 0.998 | [85] 0.991 | [86] 1.02 | [87] 0.987 | [88] 0.863 | [89] 0.953 | [90] 1 | [91] 0.977 | [92] 0.969 | [93] 0.995 | [94] 1
